Screens: PubChem, National Center for Advancing Translational Sciences (NCATS)
Most compounds without a hit are left out; they make up all but 21% or so of the library.
Pf growth 48h = P. falciparum growth inhibition at 48 hours (one generation). actives 5.9% (n = 310,000). Potency, µM (highest dose often 28.7 µM), inactives show top-dose activity change, negative = inhibition, usual class: inhibitors. AID 504832. P. falciparum luciferase growth in erythrocytes, 48 h; further: potency means the concentration at half of the fitted maximal effect; on the % scale 0 is the no-effect control and ±100 the full control effect
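Luciferase-expressing parasites in RBCs, 2% Hct / 0.1% parasitemia final; RPMI 1640 + 0.5% Albumax; 37 C, 5% CO2, one generation; luminescence read-out, lower signal = inhibition.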
Pf growth 96h = P. falciparum growth inhibition at 96 hours; P. falciparum luciferase reporter growth, 96 h; Potency, µM (highest dose often 28.7 µM), inactives show at the top dose activity change, negative = inhibition, hits mostly inhibitors; actives 6.9% (n = 320,000); AID 504834; further: potency means the concentration at half of the fitted maximal effect; on the % scale 0 is the no-effect control and ±100 the full control effect
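P. falciparum expressing integrated firefly luciferase, in erythrocytes at 2% hematocrit, 0.05% parasitemia, incubated with compounds 96 h at 37 C, 5% CO2. Growth inhibition read as loss of luminescence; two-generation exposure targets delayed-death apicoplast inhibitors.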
Shiga inhibitor = inhibitors of Shiga toxin in Vero cells; AID 2315; Vero cells, Shiga toxin protein synthesis inhibition reporter; inhibition, % at 38.7 µM; actives 9.2% (n = 290,000); in the data active means inhibition mostly above about 28%, no sharp cut-off; inactive means mostly below about 43%; further: 0% is about no effect
NS1 inh = blocks influenza NS1 protein function. Potency, µM (doses to about 46.1 µM), for the others: top-dose activity, positive = more growth. actives 0.4% (n = 270,000). AID 2326; calls by dose curve; further: potency means the concentration at half of the fitted maximal effect; actives are rising curves; nearly all actives have a fitted effect of over 50% in size
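In this qHTS, NS1 from influenza A is expressed in budding yeast, where it slows growth. Cells are switched from glucose to 2% galactose medium (pH 6.0, -URA), treated with compound, and growth recovery is read at OD600.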
CHX counter = counter-screen hit for Shiga toxin inhibitors, cycloheximide | cell reporter, cycloheximide protein synthesis inhibition counterscreen | max response, % | actives 12% (n = 300,000) | AID 2314; in the data active means max response mostly above about 13%, no sharp cut-off; inactive means mostly below about 14%; further: read at 38.3 µM for the half of the compounds with a filed dose; 0% is about no effect
Active calls of the source: *; ? = inconclusive; . = no result given; + = active, no number. Unless noted, the call rests on the fitted dose curve; in most records, active means well fitted inhibition curve with a large enough effect; inconclusive means small, poorly fitted or top-dose-only effect, or another doubt; inactive means no such curve, though single readings can be large or run the other way.

SMILES	Pf growth 48h	Pf growth 96h	Shiga inhibitor	NS1 inh	CHX counter
CC(=O)NCCC(=O)Nc1ccc(F)cc1C	16%	0%	13	2%	-1
COC(=O)c1ccc(COc2ccc(-c3nnn(CC(=O)NC(C)(C)C)n3)cc2)cc1	?	7.4µM*	-5	15%	0
Cc1cc(C(=O)NC2CCCc3c2cnn3-c2ccc(C)c(C)c2)no1 (stereo unspecified)	-19%	-8%	19	-46%	15*
CCC(CC)NC(=O)CON=C1c2ccccc2-c2ccccc21	13µM*	13µM*	-2	0%	-1
COCCNC(=O)Cn1ccc2cc(S(=O)(=O)N3CCCCC3)ccc21	22%	76%	-6	-2%	-6
Cc1cc(/C=C(/C#N)c2nc3ccccc3[nH]2)c(C)n1-c1cccc([N+](=O)[O-])c1	.	2.3µM*	37*	-10%	32*
O=C(CCc1ccccc1)NC(NC(=S)Nc1cccc(Cl)c1)C(Cl)(Cl)Cl (stereo unspecified)	?	9.3µM*	-7	1%	-1
CCN(CC)CCOC(=O)c1ccc(NC(=O)CCCN2C(=O)/C(=C/c3cccs3)SC2=S)cc1	5.2µM*	?	-7	10%	9
CC(=O)N1CCc2c(sc3c2c(=O)n(Cc2ccccc2)c(=O)n3CC(=O)NCC2CCCO2)C1 (stereo unspecified)	0.37µM*	15%	-6	-6%	-2
Cc1ccc(-n2c(C)cc(C(=O)CN3CCOCC3)c2C)cc1	42%	47%	85*	.	46*
COc1ccc(-n2ncc(Cl)c(Cl)c2=O)cc1	11%	34%	32	.	1
CCCCCCCC(=O)N/N=C(/C)c1c(O)cc(C)oc1=O	76%	50%	14	-17%	-5
CCOC(=O)C1CCN(C(=O)CC2(CC(=O)O)CCCC2)CC1	22%	41%	-17	1%	1
O=Nc1c(O)[nH]c2c(Cl)c(Cl)ccc12	.	.	-3	.	-5
CCCCCCCCCCC/C=C\C(C)(C)/C=C\CCCC(=O)O	.	.	.	-3%	.
Cc1ccc(NC(=O)COC(=O)CCc2nc3ccccc3c(=O)[nH]2)cc1Cl	2%	11%	7	0%	-1
Clc1nn2cnnc2c2ccccc12	-2%	31%	-10	2%	1
CC1CCCC(NC(=O)C2N(CCCN3CCCC3)C(=O)C3C(C(=O)Nc4ccc(Cl)cc4)C4C=CC32O4)C1C (stereo unspecified)	?	5.9µM*	5	-1%	3
COc1ccc(CCCC(=O)N/N=C/c2cccc(OC)c2O)cc1C	35%	-19%	52*	-10%	28*
Nc1nc(-c2ccccc2)cn1/N=C/c1ccccc1	14%	10%	34	-8%	38*
CCCc1cc(=O)[nH]c(SCC(=O)c2cc(C)n(C(C)COC)c2C)n1 (stereo unspecified)	-14%	-27%	-13	3%	-3
CCC(C)NC(=O)c1cn(CC)c2cc(N3CCN(C)CC3)c(F)cc2c1=O (stereo unspecified)	?	-22%	-7	-2%	-1
CCOc1ccc(C(=O)N2CCc3ccccc32)cc1	?	-15%	64*	-47%	44*
CC(NC(=O)CCc1ccccc1)c1ccc2c(c1)OCO2 (stereo unspecified)	0%	?	.	-14%	2
CCC(=O)NC1CCN(C(=S)NC)CC1	17%	-6%	-10	-7%	-4
SMILES	Pf growth 48h	Pf growth 96h	Shiga inhibitor	NS1 inh	CHX counter
Brc1ccc(-c2ccc(CNCc3ccccn3)o2)cc1	-32%	?	55	-2%	26*
O=C(NCc1ccccn1)C12CC3CC(CC(C3)C1)C2	-16%	45%	-13	-4%	-1
O=[N+]([O-])c1cc(-c2cnc3ccccc3n2)ccc1Oc1ccc(Cl)cc1	15%	?	39*	-3%	38*
CCOC(=O)c1c(NC(=O)CCS(=O)(=O)c2ccccc2)sc2c1CC(C)(C)NC2(C)C	-20%	?	-10	9%	5
CN(C)Cc1c(O)ccc2occ(C(=O)c3ccc(F)cc3)c12	-9%	152%	6	-10%	3
Cc1ccccc1CN1C(=O)c2ccccc2Sc2ccc(C(=O)O)cc21	-8%	?	-15	.	-5
Cc1ccccc1Nc1nc(-c2sc(NC(=O)c3ccccc3)nc2C)cs1	9.3µM*	12µM*	50*	12%	12
CC1CCCN(C(=O)Cc2ccc(F)cc2)C1 (stereo unspecified)	5%	.	2	-1%	-1
FC(F)(F)c1cccc(NC(=S)Nc2cccc(NC(=S)Nc3cccc(C(F)(F)F)c3)n2)c1	12µM*	?	44*	-3%	24*
O=C(NC(=S)N1CCCCC1)C12CC3CC(CC(C3)C1)C2	.	?	-6	5%	-4
COC(=O)c1sccc1NC(=O)Nc1ccc(OC)c(OC)c1	?	?	-6	-6%	12
CC(C)(Oc1ccc(Cl)cc1)C(=O)NNC(=O)c1ccc(Br)o1	-2%	-17%	2	-2%	15*
CCOC(=O)C1CCN(c2c(Nc3ccc4c(c3)OCCO4)c(=O)c2=O)CC1	50%	-25%	88*	-13%	60*
CC(NC(=O)CN1CCOCC1)c1ccc(F)cc1 (stereo unspecified)	28%	23%	-5	4%	-10
CCOC(=O)/C=C1\Nc2ccccc2OC1=O	?	?	11	-25%	21*
CC(=O)N1CCN(C(=O)CCc2nnc(CCCCc3ccccc3)o2)CC1	-5%	12µM*	-14	4%	-4
COc1ccc(CCNc2nc(-c3ccco3)cc(C(F)(F)F)n2)cc1OC	?	?	-22	-3%	-2
CCC(=O)c1ccc(N2CCN(S(=O)(=O)c3ccccc3)CC2)c(F)c1	-5%	9.3µM*	-16	-2%	44*
COc1ccc(CCN2CCCC(CN(C)C(=O)c3cc(C)oc3C)C2)cc1 (stereo unspecified)	44%	35%	91*	-11%	69*
COc1cc(CC(=O)OCC(=O)c2c[nH]c3ccccc23)cc(OC)c1OC	4.1µM*	13µM*	.	.	.
O=C(CS(=O)(=O)c1cn(Cc2ccc(Cl)cc2)c2ccccc12)N1CCCC1	.	8.3µM*	-7	0%	-1
O=C(O)CSc1ncnc2c1oc1ccccc12	46%	0%	-21	-8%	-2
CCN(Cc1ccncc1)C(=O)c1ccc2c(c1)S(=O)(=O)c1ccccc1C2=O	-13%	-15%	9	.	6
COc1ccc2c(c1)nc(SCC(=O)c1cccs1)n2C	14%	84%	55	-28%	41*
CC(C)(C)NC(=O)COc1ccc(-c2ccccc2)cc1	.	36%	86*	-91%	30*
SMILES	Pf growth 48h	Pf growth 96h	Shiga inhibitor	NS1 inh	CHX counter
Cc1ccc(C)n1-n1c(C)nc2sc3c(c2c1=O)CCCCC3	12µM*	12µM*	23	-37%	0
CC(C)CC(C)c1cc(N)nc2nc3ccccc3n12 (stereo unspecified)	10µM*	12µM*	25	.	-3
CC(=O)c1ccc(-n2c(SCC(=O)c3c[nH]c4ccccc34)nc3ccccc3c2=O)cc1	12µM*	?	7	?	15
Cc1cccc(C(=O)OCCN2CCOCC2)c1	38%	-21%	41*	25%	26*
CC(=O)N1CCCc2cc(S(=O)(=O)N3CCCC3)ccc21	-1%	19%	-5	7%	-6
CCN(CC)C(=O)c1[nH]cnc1C(=O)NCC(=O)OC(C)(C)C	51%	?	-5	-11%	-1
